A selection: hits, their analogues and other compounds. The true share with any hit is near 0.88%.
ERG-DNA inh: ERG Ets/DNA interaction inhibition. 370,000 tested, 0.028% active. Potency, µM (highest dose often 76.9 µM), for the others: at the top dose FP activity, negative = inhibition, usual class: inhibitors. fluorescence polarization, His-ERG Ets domain / labelled DNA. P11308; active = well fitted inhibition curve with a large enough effect in the polarisation, with a control signal flat; inconclusive = small, poorly fitted or top-dose-only effect, or effect the other way, or a change in a side signal; inactive = no such curve, though single readings can be large or run the other way; the % refers to the polarisation;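 also: polarization taken with two DNA probes labelled with fluorescein and Texas red; potency is read from the fitted curve at half-maximal effect; % of control where 0% means no effect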
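His-tagged ERG Ets domain (1 uM in the protein solution; 300mM KCl, 50mM Tris-HCl, 1mM EDTA, 1mM DTT, pH 7.5) received compound, then a probe mix of 5 nM fluorescein-DNA and 100nM Texas-615-DNA. Fluorescence polarization was read for both dyes.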
BLM helicase inh-1: blocks DNA unwinding by human BLM helicase. P54132. recombinant BLM DNA unwinding, fluorescence dequenching. Potency, µM (top dose mostly 56.1 µM), without a hit: at the top dose activity change, negative = inhibition, most hits filed as inhibitors. 350,000 tested, 0.2% active;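 also: potency is read from the fitted curve at half-maximal effect; plate controls were vehicle for no effect and no enzyme for full effect; nearly all actives have a fitted effect of over 35% in size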
RECQ1 inh-1: inhibitors of human RECQ1 DNA helicase; P46063; RECQ1 DNA unwinding, red fluorescence kinetic read; Potency, µM (series often up to 57.3 µM), inactives show top-dose activity, negative = inhibition, usual class: inhibitors; 240,000 tested, 0.54% active; AID 2549;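 also: potency is read from the fitted curve at half-maximal effect; plate controls were vehicle for no effect and no enzyme for full effect; nearly all actives have a fitted effect of over 30% in size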
Target sequence (P46063 whole entry, looked up): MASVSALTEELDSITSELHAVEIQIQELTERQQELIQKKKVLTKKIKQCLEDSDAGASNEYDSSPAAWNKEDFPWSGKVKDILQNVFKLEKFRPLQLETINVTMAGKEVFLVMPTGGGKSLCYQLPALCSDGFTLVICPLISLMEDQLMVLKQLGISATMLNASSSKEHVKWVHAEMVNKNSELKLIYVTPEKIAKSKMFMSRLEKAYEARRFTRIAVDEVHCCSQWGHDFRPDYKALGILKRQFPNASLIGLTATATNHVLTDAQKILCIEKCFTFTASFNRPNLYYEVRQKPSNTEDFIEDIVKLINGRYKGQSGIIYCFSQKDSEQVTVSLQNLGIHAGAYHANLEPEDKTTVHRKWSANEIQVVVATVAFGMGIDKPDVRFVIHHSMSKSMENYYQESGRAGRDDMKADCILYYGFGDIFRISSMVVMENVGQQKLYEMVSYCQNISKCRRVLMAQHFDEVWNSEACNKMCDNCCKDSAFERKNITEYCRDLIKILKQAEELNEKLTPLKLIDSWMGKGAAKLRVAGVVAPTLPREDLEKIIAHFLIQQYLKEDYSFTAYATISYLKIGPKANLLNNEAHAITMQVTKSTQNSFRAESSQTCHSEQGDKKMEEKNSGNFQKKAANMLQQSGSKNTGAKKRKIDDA
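50 nM RECQ1T1 preincubated 15 min with compound in Tris pH 8.0 buffer with MgCl2, DTT, Tween-20 and 2.5 ug/ml poly(dI-dC); started with 200 nM TAMRA/BHQ-2 forked duplex and 2 mM ATP. Unwinding read as fluorescence (525/598 nm), two reads 2 h apart.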
APEX1 inh: APE1 (human) endonuclease inhibition; P27695; recombinant APE1, TAMRA/BHQ-2 abasic DNA cleavage fluorescence; Potency, µM (highest dose often 65.8 µM), inactives show top-dose activity change, negative = inhibition, usual class: inhibitors; 350,000 tested, 0.35% active;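 also: potency is read from the fitted curve at half-maximal effect; plate controls were vehicle for no effect and reference inhibitor for full effect; nearly all actives have a fitted effect of over 55% in size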
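Incision of a quenched TAMRA/BHQ-2 THF abasic-site duplex (50 nM) by 0.75 nM APE1, after 15 min compound preincubation, measured as fluorescence increase over three 60 s reads. Values normalized to buffer, DMSO and NSC13755 control wells.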
WRN helicase inh-1: inhibitors of human WRN helicase; Q14191; 360,000 tested, 0.46% active; Potency, µM (highest dose often 114 µM), for the others: top-dose activity change, negative = inhibition, actives largely listed as inhibitors; AID 651768; WRN helicase unwinding, fluorescent forked duplex, kinetic; also: potency is read from the fitted curve at half-maximal effect; % is scaled to controls: 0 for no effect and ±100 for the full control effect; nearly all actives have a fitted effect of over 55% in size
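Kinetic red-fluorescence monitoring (525/598 nm) tracks WRN helicase activity after 100 nM fluorophore-quencher forked duplex and 2 mM ATP are added to 20 nM enzyme pretreated 15 min at room temperature with compound.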
GCN5L2 inh-1: inhibitors of human GCN5L2 histone acetyltransferase | Potency, µM (highest dose often 58.9 µM), for inactives: at the highest dose activity change, negative = inhibition, usual class: inhibitors | AID 504327 | 390,000 tested, 0.21% active | Q92830 | GCN5L2 HAT assay, ThioGlo1 CoA-SH fluorescence; also: potency is read from the fitted curve at half-maximal effect; % is scaled to controls: 0 for no effect and ±100 for the full control effect
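GCN5L2 (20 nM) in 50mM HEPES pH 7.5, 0.1mM EDTA, 0.01% Tween-20 preincubated 15 min with compounds at room temperature. Reaction started with H3(1-25) 75uM, acetyl-CoA 70uM, ThioGlo1 50uM; CoA-thiol fluorescence (Ex340/Em540) read at 0 and 20 min.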
RECQ1 inh conf: confirmation of human RECQ1 helicase inhibitors | 610 tested, 28% active | shares compounds with RECQ1 inh-1 | Potency, µM (highest dose often 229 µM), for the others: at the highest dose activity change, negative = inhibition, most hits filed as inhibitors | AID 2708 | RECQ1 helicase DNA unwinding, fluorescence; also: potency is read from the fitted curve at half-maximal effect; % is scaled to controls: 0 for no effect and ±100 for the full control effect; nearly all actives have a fitted effect of over 45% in size
ADP FP counter: counter-screen for RECQ1 inhibitors: ADP displacement; shares compounds with RECQ1 inh-1; AID 2711; ADP fluorescence polarization displacement counterscreen; Potency, µM (titrated, usually from 228 µM), for the others: at the top dose activity change, negative = inhibition, most hits filed as inhibitors; 530 tested, 27% active; also: potency is read from the fitted curve at half-maximal effect; % is scaled to controls: 0 for no effect and ±100 for the full control effect; nearly all actives have a fitted effect of over 45% in size
RECQ1 inh-2: RECQ1 helicase inhibition confirmed, round 2. shares compounds with RECQ1 inh-1. recombinant RECQ1 DNA unwinding, red fluorescence. Potency, µM (highest dose often 119 µM), for inactives: top-dose activity, negative = inhibition, actives largely listed as inhibitors. 1,100 tested, 15% active. AID 504841; also: potency is read from the fitted curve at half-maximal effect; % is scaled to controls: 0 for no effect and ±100 for the full control effect; nearly all actives have a fitted effect of over 50% in size
GCN5L2 inh-2: human KAT2A HAT inhibition, hit confirmation; shares compounds with GCN5L2 inh-1; GCN5L2 HAT, ThioGlo1 CoA fluorescence, 20 min; Potency, µM, actives largely listed as inhibitors; 140 tested, 70% active; AID 588347
WRN helicase inh-2: WRN helicase inhibition, cherry-pick retest; shares compounds with WRN helicase inh-1; 610 tested, 63% active; Potency, µM (titrated, usually from 57.1 µM), inactives show at the top dose activity, negative = inhibition, hits mostly inhibitors; AID 720497; WRN helicase DNA unwinding, fluorescence kinetic; also: potency is read from the fitted curve at half-maximal effect; nearly all actives have a fitted effect of over 65% in size
TO displacement: DNA binding via thiazole orange displacement; thiazole orange DNA binding displacement, fluorescence; Potency, µM (highest dose often 57.1 µM), for the others: at the highest dose activity change, negative = inhibition, hits mostly inhibitors; 610 tested, 10% active; shares compounds with WRN helicase inh-1;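 also: drop in dye fluorescence marks compound binding to DNA; potency is read from the fitted curve at half-maximal effect; % is scaled to controls: 0 for no effect and ±100 for the full control effect; nearly all actives have a fitted effect of over 60% in size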
BLM helicase inh-2: BLM helicase inhibition, WRN selectivity check; Potency, µM (series often up to 57.1 µM), for inactives: at the highest dose activity change, negative = inhibition, actives largely listed as inhibitors; 610 tested, 60% active; shares compounds with WRN helicase inh-1; Recombinant BLM helicase DNA unwinding, red fluorescence; also: potency is read from the fitted curve at half-maximal effect; nearly all actives have a fitted effect of over 60% in size
Active calls of the source: *; i = inactive; ? = inconclusive; · = no result shown; ! = repeats disagree; [ ] = remark or other dose. Unless noted, calls follow the shape of the dose curve; as a rule, active = well fitted curve in the direction sought with a large enough effect; inconclusive = small, poorly fitted or top-dose-only effect, or another doubt; inactive = no such curve, though single readings can be large; an effect the other way counts as inactive or inconclusive.

SMILES | ERG-DNA inh | BLM helicase inh-1 | RECQ1 inh-1 | APEX1 inh | WRN helicase inh-1 | GCN5L2 inh-1 | others
CCCCNC(=O)Oc1c(Br)cc2sc(=O)oc2c1Br | · | -9% | 11µM* | ? | · | -42% | RECQ1 inh conf=5%[114 µM];ADP FP counter=12%[91.9 µM]
ClC(Br)Br | · | · | 8% | 0% | · | ·
Oc1c(Br)c(Br)c(Br)c(Br)c1Br | 6% | · | ? | 3% | -29% | 32µM* | GCN5L2 inh-2=14*
CC1CCCC(C)N1C(=O)CSc1nc2c(c(=O)n(C)c(=O)n2C)n1C (centres undefined) | 4% | -2% | · | 64% | -21% | -5%
C[C@@H]1CC[C@H]2[C@H](C)[C@H]3CC[C@@]4(O)[C@@H]5CC(=O)[C@H]6CC(=O)CC[C@]6(C)[C@H]5C[C@H]4[C@@H]3CN2C1 | · | 4% | 7% | -4% | · | -2%
O=C(O)CCC(=O)NCCC1=c2ccccc2=N/C1=C\c1c(O)n(Cc2ccc(F)cc2)c(=S)[nH]c1=O | 10% | -11% | i | -3% | 79µM* | 18µM* | GCN5L2 inh-2=5.1*
CC[C@@H](CO)NC(=O)[C@@H]1C=C2c3cccc4[nH]cc(c34)C[C@H]2N(C)C1 | -16% | -17% | 35µM* | ? | -9% | -12% | RECQ1 inh conf=3%;ADP FP counter=112µM*
CC/C=C\C/C=C\C/C=C\C/C=C\C/C=C\CCCC(=O)NCCCC(=O)O | · | 0% | 3% | -1% | · | ·
ClC(Cl)C(Cl)Cl | · | · | 11% | 0% | · | ·
COc1cc(O)c(C(=O)O)c(-c2cc(O)c(O)cc2C)c1 | -16% | 4% | ? | 20µM* | -9% | 1% | RECQ1 inh-2=?
CNc1ccc2oc(C[C@@H]3OC4(CC[C@@H]3C)O[C@H]([C@@H](C)C(=O)c3ccc[nH]3)[C@H](C)C[C@H]4C)nc2c1C(=O)O (some centres undefined) | · | · | ? | ? | · | 25µM* | RECQ1 inh-2=9%
CCCCC/C=C\C/C=C\CCCCCCCCCC(=O)NCCO | · | -4% | 2% | 0% | · | ·
COc1cccc(OC)c1-c1nn2c(-c3n[nH]c4c3CCC4)nnc2s1 | · | · | · | · | · | · | WRN helicase inh-2=?;TO displacement=?;BLM helicase inh-2=?
Cc1c(C=C2C(=O)NC(=O)NC2=O)c(=O)n(-c2ccccc2)n1C | -4% | -6% | -6% | -1% | -10% | -2%
CCOc1ccc(-c2nc3ccc(-c4nc5ccc(N6CCN(C)CC6)cc5[nH]4)cc3[nH]2)cc1 | · | ? | 13µM* | 13% | · | 11µM* | RECQ1 inh-2=5.6µM*!
Clc1nc(Cl)nc(Cl)n1 | · | · | 0% | 17% | · | ·
CN(C(=O)Cc1ccc(Cl)c(Cl)c1)[C@H](CN1CCCC1)c1cccc(N=C=S)c1 | · | 7% | ? | -8% | · | -14%
O=C(O)c1ccc(-c2ccc3cc(C45CC6CC(CC(C6)C4)C5)c(O)cc3c2)cc1 | · | -1% | 20µM* | -10% | · | 16µM* | RECQ1 inh conf=100µM*;ADP FP counter=112µM*;RECQ1 inh-2=?
CCN1/C(=C/C=C/C2=[N+](CC)c3ccccc3C2(C)C)C(C)(C)c2ccccc21 | · | · | · | · | 4.7µM* | · | WRN helicase inh-2=22µM*;TO displacement=i;BLM helicase inh-2=22µM*
CN1C[C@H](C(=O)N[C@]2(C)O[C@@]3(O)[C@@H]4CCCN4C(=O)[C@H](Cc4ccccc4)N3C2=O)C=C2c3cccc4[nH]cc(c34)C[C@H]21 | · | -12% | ? | ? | · | ? | RECQ1 inh conf=?;ADP FP counter=7.1µM*
O=C(O)CSCC(=O)N(Cc1ccccc1)c1nc(-c2ccccc2)c(-c2ccccc2)s1 | -3% | -16% | · | -24% | -30% | 11µM* | GCN5L2 inh-2=23*
CCN(CC)C(=O)N[C@@H]1C=C2c3cccc4[nH]cc(c34)C[C@H]2N(C)C1 | · | -8% | ? | · | · | ? | RECQ1 inh conf=-6%;ADP FP counter=22µM*
Clc1ccc(C(c2ccc(Cl)cc2)C(Cl)Cl)cc1 | · | · | -10% | 2% | · | ·
CNc1ccc2oc(C[C@H]3O[C@@]4(CC[C@H]3C)O[C@H]([C@H](C)C(=O)c3ccc[nH]3)[C@H](C)C[C@H]4C)nc2c1C(=O)O | -8% | -27% | ? | -6% | -12%[11.6 µM] | ? | RECQ1 inh-2=-11%
CCC(C)/C=C(C)/C=C/C1=CC2=C(Cl)C(=O)C(C)(OC(C)=O)C(=O)C2=CO1 (centres undefined) | -5% | -5% | -7% | -4% | 1% | -1%
CCOC(=O)c1ccc(N=Cc2c(O)n(-c3ccccc3F)c(=S)[nH]c2=O)cc1 | · | 0% | 32µM* | 10% | 79µM* | -3% | RECQ1 inh-2=-13%

Bioassay records deposited in PubChem BioAssay by National Center for Advancing Translational Sciences (NCATS).
